# Assays:
# Test in all cases: DAPPL (digital affinity profiling via proximity ligation, sequencing); 10 mM Tris-HCl pH 7.5, 50 mM NaCl, 1 mM DTT, 4% glycerol, room temperature, 30 min; GST-TFs on glutathione beads, 16-mer random dsDNA library, 0.1% formaldehyde crosslink after washing; high values mean tight binding
# FEV = target: T1, FEV (Homo sapiens, UniProt Q99581 1-238); settings: protein: recombinant; tags: N-terminal GST; dsDNA, one strand shown
# T1 sequence: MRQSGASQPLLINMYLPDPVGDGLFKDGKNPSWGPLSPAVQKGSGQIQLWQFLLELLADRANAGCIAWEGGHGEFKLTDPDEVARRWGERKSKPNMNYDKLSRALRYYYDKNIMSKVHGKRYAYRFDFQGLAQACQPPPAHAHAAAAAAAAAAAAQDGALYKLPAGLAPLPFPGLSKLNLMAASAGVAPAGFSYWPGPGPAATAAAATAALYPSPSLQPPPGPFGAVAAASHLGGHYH
# Procedure, shortened: (§1)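 The binding signal reported is, for every hexamer, its read frequency for a factor over its read frequency for the tag-only sample. Reads came from pools of yeast-expressed, GST-fused human transcription factors on glutathione beads, barcoded with DNA and mixed with that sample, which were incubated with 200 nmole of a random double-stranded 16-mer DNA library in Tris/NaCl/DTT/glycerol buffer at room temperature for 30 min. After washing, the pools were crosslinked with 0.1% formaldehyde, proximity-ligated with BsaI/T4 ligase for 1 h at 37 °C, PCR-amplified and sequenced on an Illumina NextSeq500.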
# ETV5 = ETV5 (Homo sapiens, UniProt P41161 1-510); settings: protein: recombinant; tags: N-terminal GST; dsDNA, one strand shown
# Procedure, shortened: as §1
# HSF1 = HSF1 (Homo sapiens, UniProt Q00613 1-529); settings: protein: recombinant; tags: N-terminal GST; chain copies: 3; dsDNA, one strand shown
# Procedure, shortened: as §1
# SPIC = target: T2, SPIC (Homo sapiens, UniProt Q8N5J4 1-248); settings: protein: recombinant; tags: N-terminal GST; dsDNA, one strand shown
# T2 sequence: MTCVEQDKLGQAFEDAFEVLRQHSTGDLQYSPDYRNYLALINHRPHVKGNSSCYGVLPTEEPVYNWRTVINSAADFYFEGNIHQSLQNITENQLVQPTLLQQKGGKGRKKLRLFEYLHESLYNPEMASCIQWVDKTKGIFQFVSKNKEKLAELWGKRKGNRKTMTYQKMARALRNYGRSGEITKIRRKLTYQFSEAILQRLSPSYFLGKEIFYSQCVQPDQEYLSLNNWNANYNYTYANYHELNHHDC
# Procedure, shortened: as §1
# ELF4 = ELF4 (Homo sapiens, UniProt Q99607 1-663); settings: protein: recombinant; tags: N-terminal GST; dsDNA, one strand shown
# Procedure, shortened: as §1
# ELK4 = target: T3, ELK4 (Homo sapiens, UniProt P28324-2 1-405); settings: protein: recombinant; tags: N-terminal GST; dsDNA, one strand shown
# T3 sequence: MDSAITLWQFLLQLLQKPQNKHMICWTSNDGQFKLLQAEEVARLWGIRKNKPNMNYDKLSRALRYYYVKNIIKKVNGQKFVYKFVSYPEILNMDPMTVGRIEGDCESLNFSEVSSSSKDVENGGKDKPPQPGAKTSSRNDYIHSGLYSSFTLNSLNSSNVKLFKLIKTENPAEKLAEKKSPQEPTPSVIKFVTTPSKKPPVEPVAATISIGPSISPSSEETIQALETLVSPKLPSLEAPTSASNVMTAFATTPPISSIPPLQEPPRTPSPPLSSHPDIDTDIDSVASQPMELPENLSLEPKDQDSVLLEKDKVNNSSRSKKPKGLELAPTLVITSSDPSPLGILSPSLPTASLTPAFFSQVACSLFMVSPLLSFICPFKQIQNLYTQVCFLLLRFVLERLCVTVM
# Procedure, shortened: as §1
# ETV2 = target: T4, ETV2 (Homo sapiens, UniProt O00321 1-342); settings: protein: recombinant; tags: N-terminal GST; dsDNA, one strand shown
# T4 sequence: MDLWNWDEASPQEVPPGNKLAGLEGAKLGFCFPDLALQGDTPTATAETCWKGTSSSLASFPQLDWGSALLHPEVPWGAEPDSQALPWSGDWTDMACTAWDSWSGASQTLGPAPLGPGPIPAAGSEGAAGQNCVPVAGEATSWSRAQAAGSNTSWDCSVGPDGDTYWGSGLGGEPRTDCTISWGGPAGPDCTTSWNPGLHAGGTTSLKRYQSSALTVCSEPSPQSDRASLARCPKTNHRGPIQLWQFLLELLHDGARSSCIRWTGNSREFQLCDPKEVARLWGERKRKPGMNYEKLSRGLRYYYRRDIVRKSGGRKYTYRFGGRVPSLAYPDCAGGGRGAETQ
# Procedure, shortened: as §1
# ELF3 = target: T5, ELF3 (Homo sapiens, UniProt P78545 1-371); settings: protein: recombinant; tags: N-terminal GST; dsDNA, one strand shown
# T5 sequence: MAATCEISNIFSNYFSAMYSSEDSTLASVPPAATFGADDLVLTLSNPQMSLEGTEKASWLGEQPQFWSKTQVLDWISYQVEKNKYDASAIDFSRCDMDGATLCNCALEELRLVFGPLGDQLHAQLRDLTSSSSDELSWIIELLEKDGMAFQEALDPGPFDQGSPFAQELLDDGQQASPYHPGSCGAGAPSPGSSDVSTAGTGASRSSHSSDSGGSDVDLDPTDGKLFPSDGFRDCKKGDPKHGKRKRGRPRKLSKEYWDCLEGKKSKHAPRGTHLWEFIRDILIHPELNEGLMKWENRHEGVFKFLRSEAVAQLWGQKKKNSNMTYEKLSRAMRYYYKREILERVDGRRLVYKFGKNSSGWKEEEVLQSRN
# Procedure, shortened: as §1
# CRX = CRX (Homo sapiens, UniProt O43186 1-299); settings: protein: recombinant; tags: N-terminal GST; dsDNA, one strand shown
# Procedure, shortened: as §1
# ETV1 = ETV1 (Homo sapiens, UniProt P50549 1-477); settings: protein: recombinant; tags: N-terminal GST; dsDNA, one strand shown
# Procedure, shortened: as §1
# ERF = target: T6, ERF (Homo sapiens, UniProt P50548 1-548); settings: protein: recombinant; tags: N-terminal GST; dsDNA, one strand shown
# T6 sequence: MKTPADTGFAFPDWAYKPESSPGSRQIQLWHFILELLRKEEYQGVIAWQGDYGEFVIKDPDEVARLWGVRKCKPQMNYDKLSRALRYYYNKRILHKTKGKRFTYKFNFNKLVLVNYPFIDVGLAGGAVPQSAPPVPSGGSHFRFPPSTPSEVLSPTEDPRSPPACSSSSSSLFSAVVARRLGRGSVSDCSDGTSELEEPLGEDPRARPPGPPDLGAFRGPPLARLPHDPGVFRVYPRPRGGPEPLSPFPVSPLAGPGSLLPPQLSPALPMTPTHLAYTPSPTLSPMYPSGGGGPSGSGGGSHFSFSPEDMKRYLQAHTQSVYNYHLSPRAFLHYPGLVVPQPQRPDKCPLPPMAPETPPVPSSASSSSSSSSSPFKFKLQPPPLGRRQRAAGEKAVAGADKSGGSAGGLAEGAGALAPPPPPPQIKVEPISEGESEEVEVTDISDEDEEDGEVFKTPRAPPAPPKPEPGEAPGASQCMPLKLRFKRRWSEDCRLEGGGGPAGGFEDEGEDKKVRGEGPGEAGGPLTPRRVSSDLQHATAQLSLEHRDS
# Procedure, shortened: as §1
# ETV3L = target: T7, ETV3L (Homo sapiens, UniProt Q6ZN32 1-361); settings: protein: recombinant; tags: N-terminal GST; dsDNA, one strand shown
# T7 sequence: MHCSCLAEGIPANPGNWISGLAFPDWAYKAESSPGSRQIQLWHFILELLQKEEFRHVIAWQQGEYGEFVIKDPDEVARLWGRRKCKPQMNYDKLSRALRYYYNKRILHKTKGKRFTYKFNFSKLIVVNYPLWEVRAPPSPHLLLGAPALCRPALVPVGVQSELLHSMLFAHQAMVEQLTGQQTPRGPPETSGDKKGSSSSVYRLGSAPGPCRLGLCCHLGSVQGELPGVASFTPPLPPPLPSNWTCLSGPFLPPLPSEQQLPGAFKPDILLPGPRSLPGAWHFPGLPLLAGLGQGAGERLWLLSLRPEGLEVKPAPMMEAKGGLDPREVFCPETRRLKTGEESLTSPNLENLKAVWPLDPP
# Procedure, shortened: as §1
# ETS2 = target: T8, ETS2 (Homo sapiens, UniProt P15036 1-469); settings: protein: recombinant; tags: N-terminal GST; dsDNA, one strand shown
# T8 sequence: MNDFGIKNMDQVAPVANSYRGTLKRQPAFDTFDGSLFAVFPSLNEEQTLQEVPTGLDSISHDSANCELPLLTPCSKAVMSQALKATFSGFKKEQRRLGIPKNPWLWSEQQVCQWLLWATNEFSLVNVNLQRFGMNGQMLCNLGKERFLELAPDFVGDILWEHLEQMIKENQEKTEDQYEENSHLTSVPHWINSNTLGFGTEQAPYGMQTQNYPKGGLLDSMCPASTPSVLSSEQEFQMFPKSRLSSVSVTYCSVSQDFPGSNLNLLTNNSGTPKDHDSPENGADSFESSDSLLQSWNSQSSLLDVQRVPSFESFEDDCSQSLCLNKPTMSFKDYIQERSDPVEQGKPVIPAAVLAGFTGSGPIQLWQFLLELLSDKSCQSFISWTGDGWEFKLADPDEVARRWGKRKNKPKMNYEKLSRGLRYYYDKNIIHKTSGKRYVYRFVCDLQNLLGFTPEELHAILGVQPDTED
# Procedure, shortened: as §1
# SPDEF = target: T9, SPDEF (Homo sapiens, UniProt O95238 1-335); settings: protein: recombinant; tags: N-terminal GST; dsDNA, one strand shown
# T9 sequence: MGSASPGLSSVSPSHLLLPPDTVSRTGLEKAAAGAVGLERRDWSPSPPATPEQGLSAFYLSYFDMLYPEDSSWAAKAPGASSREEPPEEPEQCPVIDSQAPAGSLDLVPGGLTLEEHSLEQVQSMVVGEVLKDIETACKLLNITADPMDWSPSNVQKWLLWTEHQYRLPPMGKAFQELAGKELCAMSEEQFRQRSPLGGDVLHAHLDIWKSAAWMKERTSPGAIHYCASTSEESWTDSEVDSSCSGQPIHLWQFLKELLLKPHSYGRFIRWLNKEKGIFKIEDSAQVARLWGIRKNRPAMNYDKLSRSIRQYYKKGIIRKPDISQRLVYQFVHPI
# Procedure, shortened: as §1
# ETV7 = target: T10, ETV7 (Homo sapiens, UniProt Q9Y603 1-341); settings: protein: recombinant; tags: N-terminal GST; dsDNA, one strand shown
# T10 sequence: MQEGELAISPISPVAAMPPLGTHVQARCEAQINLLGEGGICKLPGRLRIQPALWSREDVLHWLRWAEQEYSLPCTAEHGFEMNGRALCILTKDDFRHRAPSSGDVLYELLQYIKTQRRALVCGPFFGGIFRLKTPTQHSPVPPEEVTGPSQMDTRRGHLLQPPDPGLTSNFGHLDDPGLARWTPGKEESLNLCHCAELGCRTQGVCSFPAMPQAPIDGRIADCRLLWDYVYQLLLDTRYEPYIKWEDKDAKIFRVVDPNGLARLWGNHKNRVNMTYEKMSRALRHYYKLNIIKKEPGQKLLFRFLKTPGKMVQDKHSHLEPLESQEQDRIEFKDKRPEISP
# Procedure, shortened: as §1
# ELF5 = target: T11, ELF5 (Homo sapiens, UniProt Q9UKW6-2 1-255); settings: protein: recombinant; tags: N-terminal GST; dsDNA, one strand shown
# T11 sequence: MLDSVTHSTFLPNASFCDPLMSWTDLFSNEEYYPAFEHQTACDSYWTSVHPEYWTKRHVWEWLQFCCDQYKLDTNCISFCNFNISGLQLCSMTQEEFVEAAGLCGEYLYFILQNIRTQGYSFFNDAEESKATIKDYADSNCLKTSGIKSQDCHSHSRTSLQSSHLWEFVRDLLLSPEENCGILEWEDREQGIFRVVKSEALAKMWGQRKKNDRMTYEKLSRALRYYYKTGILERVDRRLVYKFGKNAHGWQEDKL
# Procedure, shortened: as §1
# ETV3 = target: T12, ETV3 (Homo sapiens, UniProt P41162-2 1-143); settings: protein: recombinant; tags: N-terminal GST; dsDNA, one strand shown
# T12 sequence: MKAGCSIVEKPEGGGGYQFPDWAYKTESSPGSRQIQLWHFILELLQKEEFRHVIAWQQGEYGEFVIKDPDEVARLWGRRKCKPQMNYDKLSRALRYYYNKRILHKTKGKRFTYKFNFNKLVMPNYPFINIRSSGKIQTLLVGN
# Procedure, shortened: as §1
# ETV6 = ETV6 (Homo sapiens, UniProt P41212 1-452); settings: protein: recombinant; tags: N-terminal GST; dsDNA, one strand shown
# Procedure, shortened: as §1
# Sequence of CRX (O43186 whole entry): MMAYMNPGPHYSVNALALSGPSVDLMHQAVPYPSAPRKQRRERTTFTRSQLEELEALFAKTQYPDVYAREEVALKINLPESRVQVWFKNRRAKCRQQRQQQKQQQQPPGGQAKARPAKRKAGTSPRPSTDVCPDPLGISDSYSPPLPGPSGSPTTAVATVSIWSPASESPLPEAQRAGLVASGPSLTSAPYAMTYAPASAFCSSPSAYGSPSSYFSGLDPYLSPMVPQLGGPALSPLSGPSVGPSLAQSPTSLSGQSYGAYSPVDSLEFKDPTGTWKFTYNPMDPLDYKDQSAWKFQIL
# Sequence of ETV6 (P41212 whole entry): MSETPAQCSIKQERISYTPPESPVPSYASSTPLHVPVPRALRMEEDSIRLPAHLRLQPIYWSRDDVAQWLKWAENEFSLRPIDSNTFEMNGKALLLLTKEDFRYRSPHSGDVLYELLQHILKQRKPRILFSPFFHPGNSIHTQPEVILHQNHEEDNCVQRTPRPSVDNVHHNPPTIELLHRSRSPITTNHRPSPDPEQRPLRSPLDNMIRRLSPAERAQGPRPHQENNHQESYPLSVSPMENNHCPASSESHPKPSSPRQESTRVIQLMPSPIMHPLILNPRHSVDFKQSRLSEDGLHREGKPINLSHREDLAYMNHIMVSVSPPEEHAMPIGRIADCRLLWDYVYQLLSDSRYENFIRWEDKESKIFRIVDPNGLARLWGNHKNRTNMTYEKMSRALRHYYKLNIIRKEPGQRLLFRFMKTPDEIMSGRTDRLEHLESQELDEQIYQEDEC
# Sequence of ETV1 (P50549 whole entry): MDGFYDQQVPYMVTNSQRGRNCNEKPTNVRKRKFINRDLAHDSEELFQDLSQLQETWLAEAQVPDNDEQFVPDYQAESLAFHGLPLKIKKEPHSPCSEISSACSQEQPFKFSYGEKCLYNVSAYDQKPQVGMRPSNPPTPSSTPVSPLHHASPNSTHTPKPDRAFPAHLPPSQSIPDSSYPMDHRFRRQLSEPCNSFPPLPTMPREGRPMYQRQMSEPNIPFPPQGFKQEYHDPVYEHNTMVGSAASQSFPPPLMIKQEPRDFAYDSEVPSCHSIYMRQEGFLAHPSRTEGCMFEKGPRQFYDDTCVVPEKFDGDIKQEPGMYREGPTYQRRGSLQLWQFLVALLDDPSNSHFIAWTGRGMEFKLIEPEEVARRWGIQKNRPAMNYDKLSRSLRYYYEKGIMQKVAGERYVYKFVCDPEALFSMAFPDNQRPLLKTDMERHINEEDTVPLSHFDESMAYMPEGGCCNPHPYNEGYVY
# Sequence of ETV5 (P41161 whole entry): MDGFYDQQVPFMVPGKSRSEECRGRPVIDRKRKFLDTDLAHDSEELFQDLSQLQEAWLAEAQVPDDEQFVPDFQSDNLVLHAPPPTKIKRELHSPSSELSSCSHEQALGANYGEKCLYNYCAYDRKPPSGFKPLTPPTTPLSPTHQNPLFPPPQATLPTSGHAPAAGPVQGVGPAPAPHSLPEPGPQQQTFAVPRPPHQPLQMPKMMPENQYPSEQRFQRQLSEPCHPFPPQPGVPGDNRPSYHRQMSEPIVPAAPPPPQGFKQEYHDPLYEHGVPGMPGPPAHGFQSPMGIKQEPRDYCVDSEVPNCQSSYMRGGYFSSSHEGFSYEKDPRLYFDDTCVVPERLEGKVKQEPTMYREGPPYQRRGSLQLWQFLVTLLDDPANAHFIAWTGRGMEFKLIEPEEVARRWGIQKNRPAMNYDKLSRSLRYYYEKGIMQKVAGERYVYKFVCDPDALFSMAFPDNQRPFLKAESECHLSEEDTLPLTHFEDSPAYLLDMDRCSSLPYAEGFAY
# Sequence of HSF1 (Q00613 whole entry): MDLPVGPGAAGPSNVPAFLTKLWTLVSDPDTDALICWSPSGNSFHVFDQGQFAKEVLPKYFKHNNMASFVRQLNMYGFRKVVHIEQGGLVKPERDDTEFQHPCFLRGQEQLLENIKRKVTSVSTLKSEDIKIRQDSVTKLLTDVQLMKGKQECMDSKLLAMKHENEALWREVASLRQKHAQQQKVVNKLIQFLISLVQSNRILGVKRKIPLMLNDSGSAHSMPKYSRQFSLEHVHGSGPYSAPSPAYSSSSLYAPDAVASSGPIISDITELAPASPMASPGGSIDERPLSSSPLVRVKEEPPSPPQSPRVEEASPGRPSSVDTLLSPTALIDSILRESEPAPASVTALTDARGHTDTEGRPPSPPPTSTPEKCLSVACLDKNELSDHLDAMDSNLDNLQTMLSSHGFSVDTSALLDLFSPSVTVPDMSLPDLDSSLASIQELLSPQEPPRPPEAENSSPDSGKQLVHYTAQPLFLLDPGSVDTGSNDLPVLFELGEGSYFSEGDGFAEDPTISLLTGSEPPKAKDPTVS
# Sequence of ELF4 (Q99607 whole entry): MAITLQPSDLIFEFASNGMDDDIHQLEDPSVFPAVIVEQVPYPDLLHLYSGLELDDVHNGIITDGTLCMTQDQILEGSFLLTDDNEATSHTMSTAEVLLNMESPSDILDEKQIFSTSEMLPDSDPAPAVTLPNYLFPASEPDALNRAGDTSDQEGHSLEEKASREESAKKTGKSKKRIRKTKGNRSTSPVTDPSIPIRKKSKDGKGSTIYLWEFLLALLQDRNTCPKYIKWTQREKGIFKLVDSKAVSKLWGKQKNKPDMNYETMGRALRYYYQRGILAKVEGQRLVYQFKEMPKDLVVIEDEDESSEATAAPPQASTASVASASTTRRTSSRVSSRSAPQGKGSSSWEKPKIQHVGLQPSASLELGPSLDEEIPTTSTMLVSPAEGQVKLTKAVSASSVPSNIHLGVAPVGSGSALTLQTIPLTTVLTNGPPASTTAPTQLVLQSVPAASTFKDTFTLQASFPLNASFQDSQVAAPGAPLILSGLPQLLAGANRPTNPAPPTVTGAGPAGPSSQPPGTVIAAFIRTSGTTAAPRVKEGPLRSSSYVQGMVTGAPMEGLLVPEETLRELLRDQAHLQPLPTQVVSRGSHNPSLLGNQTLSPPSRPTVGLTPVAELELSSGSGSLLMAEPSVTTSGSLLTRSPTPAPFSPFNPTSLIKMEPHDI
sequence,measurement,setting,value
ATAACA,binding signal,FEV,"1.28 fold enrichment (6-mer frequency, TF over GST control)"
same,binding signal,ETV5,"1.25 fold enrichment (6-mer frequency, TF over GST control)"
same,binding signal,HSF1,"1.2 fold enrichment (6-mer frequency, TF over GST control)"
same,binding signal,SPIC,"1.31 fold enrichment (6-mer frequency, TF over GST control)"
same,binding signal,ELF4,"1.28 fold enrichment (6-mer frequency, TF over GST control)"
same,binding signal,ELK4,"1.2 fold enrichment (6-mer frequency, TF over GST control)"
same,binding signal,ETV2,"1.28 fold enrichment (6-mer frequency, TF over GST control)"
same,binding signal,ELF3,"1.21 fold enrichment (6-mer frequency, TF over GST control)"
same,binding signal,CRX,"1.39 fold enrichment (6-mer frequency, TF over GST control)"
same,binding signal,ETV1,"1.24 fold enrichment (6-mer frequency, TF over GST control)"
same,binding signal,ERF,"1.31 fold enrichment (6-mer frequency, TF over GST control)"
same,binding signal,ETV3L,"1.28 fold enrichment (6-mer frequency, TF over GST control)"
same,binding signal,ETS2,"1.27 fold enrichment (6-mer frequency, TF over GST control)"
same,binding signal,SPDEF,"1.21 fold enrichment (6-mer frequency, TF over GST control)"
same,binding signal,ETV7,"1.32 fold enrichment (6-mer frequency, TF over GST control)"
same,binding signal,ELF5,"1.28 fold enrichment (6-mer frequency, TF over GST control)"
same,binding signal,ETV3,"1.2 fold enrichment (6-mer frequency, TF over GST control)"
same,binding signal,ETV6,"1.26 fold enrichment (6-mer frequency, TF over GST control)"

# Reference: paper PMC7862700, “An all-to-all approach to the identification of sequence-specific readers for epigenetic DNA modifications on cytosine”
